# What was measured:
# Experiment in all cases: DAPPL (digital affinity profiling via proximity ligation, sequencing); 10 mM Tris-HCl pH 7.5, 50 mM NaCl, 1 mM DTT, 4% glycerol, room temperature, 30 min; GST-TFs on glutathione beads, 16-mer random dsDNA library, 0.1% formaldehyde crosslink after washing; high values mean tight binding
# FEV = molecular target: T1, FEV (Homo sapiens, UniProt Q99581 1-238); settings: protein: recombinant; tags: N-terminal GST; dsDNA, one strand shown
# T1 sequence: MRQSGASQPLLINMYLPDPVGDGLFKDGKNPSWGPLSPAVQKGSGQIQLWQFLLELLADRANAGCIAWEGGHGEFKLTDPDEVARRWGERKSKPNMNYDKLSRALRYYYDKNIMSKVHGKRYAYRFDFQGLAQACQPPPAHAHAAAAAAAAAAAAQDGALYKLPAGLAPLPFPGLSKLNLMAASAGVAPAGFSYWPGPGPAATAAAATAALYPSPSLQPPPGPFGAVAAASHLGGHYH
# Procedure, shortened: (§1)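 Pools of DNA-barcoded human transcription factors, expressed in yeast as GST fusions on glutathione beads and combined with a tag-only sample, were incubated with 200 nmole of a 16-mer random double-stranded DNA library. Incubation took 30 min at room temperature in Tris/NaCl/DTT/glycerol buffer and was followed by washing, 0.1% formaldehyde crosslinking, proximity ligation (BsaI/T4 ligase, 1 h, 37 °C), PCR amplification and sequencing on an Illumina NextSeq500. Binding signal is the ratio of a hexamer's read frequency for a factor to its frequency for the tag-only sample.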
# ETV5 = ETV5 (Homo sapiens, UniProt P41161 1-510); settings: protein: recombinant; tags: N-terminal GST; dsDNA, one strand shown
# Procedure, shortened: as §1
# HSF1 = HSF1 (Homo sapiens, UniProt Q00613 1-529); settings: protein: recombinant; tags: N-terminal GST; chain copies: 3; dsDNA, one strand shown
# Procedure, shortened: as §1
# SPIC = molecular target: T2, SPIC (Homo sapiens, UniProt Q8N5J4 1-248); settings: protein: recombinant; tags: N-terminal GST; dsDNA, one strand shown
# T2 sequence: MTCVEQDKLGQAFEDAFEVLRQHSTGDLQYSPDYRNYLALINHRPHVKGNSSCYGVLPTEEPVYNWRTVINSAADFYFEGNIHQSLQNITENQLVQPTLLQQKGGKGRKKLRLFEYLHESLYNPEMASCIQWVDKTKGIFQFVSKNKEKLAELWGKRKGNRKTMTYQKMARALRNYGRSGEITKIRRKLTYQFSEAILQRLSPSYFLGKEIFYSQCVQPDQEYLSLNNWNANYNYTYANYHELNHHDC
# Procedure, shortened: as §1
# ELF4 = ELF4 (Homo sapiens, UniProt Q99607 1-663); settings: protein: recombinant; tags: N-terminal GST; dsDNA, one strand shown
# Procedure, shortened: as §1
# ELK4 = molecular target: T3, ELK4 (Homo sapiens, UniProt P28324-2 1-405); settings: protein: recombinant; tags: N-terminal GST; dsDNA, one strand shown
# T3 sequence: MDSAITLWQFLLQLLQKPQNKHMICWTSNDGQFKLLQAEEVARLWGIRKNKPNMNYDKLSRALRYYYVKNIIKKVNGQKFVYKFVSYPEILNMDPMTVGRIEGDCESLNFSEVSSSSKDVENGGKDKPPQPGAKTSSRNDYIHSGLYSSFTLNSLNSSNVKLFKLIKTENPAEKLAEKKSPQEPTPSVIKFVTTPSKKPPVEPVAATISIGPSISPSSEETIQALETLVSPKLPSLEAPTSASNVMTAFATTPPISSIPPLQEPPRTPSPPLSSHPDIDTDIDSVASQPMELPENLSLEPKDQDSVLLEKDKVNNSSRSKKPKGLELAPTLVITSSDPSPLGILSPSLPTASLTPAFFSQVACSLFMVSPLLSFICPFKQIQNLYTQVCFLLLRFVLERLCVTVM
# Procedure, shortened: as §1
# ETV2 = molecular target: T4, ETV2 (Homo sapiens, UniProt O00321 1-342); settings: protein: recombinant; tags: N-terminal GST; dsDNA, one strand shown
# T4 sequence: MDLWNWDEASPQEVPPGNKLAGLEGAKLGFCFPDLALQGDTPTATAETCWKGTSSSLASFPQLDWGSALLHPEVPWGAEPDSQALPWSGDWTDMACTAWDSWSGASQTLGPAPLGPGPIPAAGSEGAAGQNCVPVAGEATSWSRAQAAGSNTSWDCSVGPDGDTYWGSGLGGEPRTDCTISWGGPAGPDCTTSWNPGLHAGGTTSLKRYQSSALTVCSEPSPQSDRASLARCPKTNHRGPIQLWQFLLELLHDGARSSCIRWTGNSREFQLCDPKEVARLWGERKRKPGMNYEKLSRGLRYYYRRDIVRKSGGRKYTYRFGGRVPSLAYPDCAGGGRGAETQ
# Procedure, shortened: as §1
# ELF3 = molecular target: T5, ELF3 (Homo sapiens, UniProt P78545 1-371); settings: protein: recombinant; tags: N-terminal GST; dsDNA, one strand shown
# T5 sequence: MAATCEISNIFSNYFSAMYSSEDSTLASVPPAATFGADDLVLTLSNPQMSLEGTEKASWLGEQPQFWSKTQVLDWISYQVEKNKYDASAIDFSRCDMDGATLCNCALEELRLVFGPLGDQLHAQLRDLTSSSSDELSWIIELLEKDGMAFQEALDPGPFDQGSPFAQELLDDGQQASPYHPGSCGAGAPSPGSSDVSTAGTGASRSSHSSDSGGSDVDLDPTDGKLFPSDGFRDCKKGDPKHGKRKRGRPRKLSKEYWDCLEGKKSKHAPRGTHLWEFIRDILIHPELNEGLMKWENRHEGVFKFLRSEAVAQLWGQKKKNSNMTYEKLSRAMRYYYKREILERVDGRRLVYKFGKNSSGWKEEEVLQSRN
# Procedure, shortened: as §1
# CRX = CRX (Homo sapiens, UniProt O43186 1-299); settings: protein: recombinant; tags: N-terminal GST; dsDNA, one strand shown
# Procedure, shortened: as §1
# ETV1 = ETV1 (Homo sapiens, UniProt P50549 1-477); settings: protein: recombinant; tags: N-terminal GST; dsDNA, one strand shown
# Procedure, shortened: as §1
# ERF = molecular target: T6, ERF (Homo sapiens, UniProt P50548 1-548); settings: protein: recombinant; tags: N-terminal GST; dsDNA, one strand shown
# T6 sequence: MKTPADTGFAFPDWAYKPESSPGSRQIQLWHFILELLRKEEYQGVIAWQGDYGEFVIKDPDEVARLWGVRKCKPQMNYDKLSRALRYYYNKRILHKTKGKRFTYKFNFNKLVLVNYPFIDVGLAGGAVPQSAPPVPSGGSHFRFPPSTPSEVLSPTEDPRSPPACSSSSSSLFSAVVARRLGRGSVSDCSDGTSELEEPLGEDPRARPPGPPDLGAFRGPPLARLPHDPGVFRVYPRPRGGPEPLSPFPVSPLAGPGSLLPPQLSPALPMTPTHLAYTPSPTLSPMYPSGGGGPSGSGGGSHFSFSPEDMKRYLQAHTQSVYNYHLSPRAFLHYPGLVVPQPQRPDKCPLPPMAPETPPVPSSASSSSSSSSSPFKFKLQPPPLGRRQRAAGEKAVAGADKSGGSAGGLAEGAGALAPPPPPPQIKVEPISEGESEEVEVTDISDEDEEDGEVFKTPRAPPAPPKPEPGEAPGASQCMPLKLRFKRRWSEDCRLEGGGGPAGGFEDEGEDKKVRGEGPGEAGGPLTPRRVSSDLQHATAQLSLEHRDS
# Procedure, shortened: as §1
# ETV3L = molecular target: T7, ETV3L (Homo sapiens, UniProt Q6ZN32 1-361); settings: protein: recombinant; tags: N-terminal GST; dsDNA, one strand shown
# T7 sequence: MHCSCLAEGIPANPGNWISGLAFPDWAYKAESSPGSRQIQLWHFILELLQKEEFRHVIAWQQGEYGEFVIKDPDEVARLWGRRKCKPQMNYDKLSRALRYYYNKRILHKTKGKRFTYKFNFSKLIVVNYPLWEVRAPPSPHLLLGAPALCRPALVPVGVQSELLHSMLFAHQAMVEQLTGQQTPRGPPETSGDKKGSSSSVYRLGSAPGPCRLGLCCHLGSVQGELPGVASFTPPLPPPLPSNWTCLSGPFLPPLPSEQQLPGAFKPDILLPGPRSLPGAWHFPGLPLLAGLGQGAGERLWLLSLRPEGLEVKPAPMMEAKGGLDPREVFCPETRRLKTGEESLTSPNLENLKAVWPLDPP
# Procedure, shortened: as §1
# ETS2 = molecular target: T8, ETS2 (Homo sapiens, UniProt P15036 1-469); settings: protein: recombinant; tags: N-terminal GST; dsDNA, one strand shown
# T8 sequence: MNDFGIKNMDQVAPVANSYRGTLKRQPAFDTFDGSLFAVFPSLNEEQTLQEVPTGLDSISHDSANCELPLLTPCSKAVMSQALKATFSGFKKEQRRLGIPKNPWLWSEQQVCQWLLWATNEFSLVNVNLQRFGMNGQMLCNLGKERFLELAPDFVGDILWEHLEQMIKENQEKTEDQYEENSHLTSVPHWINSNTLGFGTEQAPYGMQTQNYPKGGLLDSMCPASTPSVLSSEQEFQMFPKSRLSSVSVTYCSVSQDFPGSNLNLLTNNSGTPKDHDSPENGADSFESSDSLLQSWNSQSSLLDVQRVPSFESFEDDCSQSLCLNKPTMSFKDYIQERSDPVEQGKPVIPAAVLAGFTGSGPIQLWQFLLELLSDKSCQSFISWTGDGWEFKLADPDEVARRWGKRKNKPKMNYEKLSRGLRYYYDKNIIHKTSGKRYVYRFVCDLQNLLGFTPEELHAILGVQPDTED
# Procedure, shortened: as §1
# SPDEF = molecular target: T9, SPDEF (Homo sapiens, UniProt O95238 1-335); settings: protein: recombinant; tags: N-terminal GST; dsDNA, one strand shown
# T9 sequence: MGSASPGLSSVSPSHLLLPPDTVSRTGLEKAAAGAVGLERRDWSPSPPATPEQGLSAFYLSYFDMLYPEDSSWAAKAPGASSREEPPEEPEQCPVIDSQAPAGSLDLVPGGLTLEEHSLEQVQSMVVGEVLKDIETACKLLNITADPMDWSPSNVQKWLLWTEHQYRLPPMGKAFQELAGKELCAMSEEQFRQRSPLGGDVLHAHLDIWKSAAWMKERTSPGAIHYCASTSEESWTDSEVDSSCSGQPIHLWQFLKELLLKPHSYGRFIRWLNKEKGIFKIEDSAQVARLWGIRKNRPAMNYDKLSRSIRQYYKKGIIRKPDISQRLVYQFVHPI
# Procedure, shortened: as §1
# ETV7 = molecular target: T10, ETV7 (Homo sapiens, UniProt Q9Y603 1-341); settings: protein: recombinant; tags: N-terminal GST; dsDNA, one strand shown
# T10 sequence: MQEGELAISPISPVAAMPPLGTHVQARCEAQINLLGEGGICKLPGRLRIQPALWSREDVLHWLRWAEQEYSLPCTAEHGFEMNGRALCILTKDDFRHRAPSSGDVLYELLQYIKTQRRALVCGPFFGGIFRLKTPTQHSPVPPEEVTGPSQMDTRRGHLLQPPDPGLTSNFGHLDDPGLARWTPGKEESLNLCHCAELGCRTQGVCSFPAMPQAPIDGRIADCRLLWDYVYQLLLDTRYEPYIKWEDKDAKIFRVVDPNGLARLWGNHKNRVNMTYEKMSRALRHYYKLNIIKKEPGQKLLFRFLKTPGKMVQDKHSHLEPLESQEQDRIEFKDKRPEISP
# Procedure, shortened: as §1
# ETV3 = molecular target: T11, ETV3 (Homo sapiens, UniProt P41162-2 1-143); settings: protein: recombinant; tags: N-terminal GST; dsDNA, one strand shown
# T11 sequence: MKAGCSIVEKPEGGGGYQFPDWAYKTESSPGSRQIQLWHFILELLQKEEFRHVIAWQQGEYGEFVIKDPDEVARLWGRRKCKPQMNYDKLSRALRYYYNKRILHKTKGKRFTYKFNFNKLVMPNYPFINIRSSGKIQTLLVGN
# Procedure, shortened: as §1
# ETV6 = ETV6 (Homo sapiens, UniProt P41212 1-452); settings: protein: recombinant; tags: N-terminal GST; dsDNA, one strand shown
# Procedure, shortened: as §1
# Sequence of ELF4 (Q99607 whole entry): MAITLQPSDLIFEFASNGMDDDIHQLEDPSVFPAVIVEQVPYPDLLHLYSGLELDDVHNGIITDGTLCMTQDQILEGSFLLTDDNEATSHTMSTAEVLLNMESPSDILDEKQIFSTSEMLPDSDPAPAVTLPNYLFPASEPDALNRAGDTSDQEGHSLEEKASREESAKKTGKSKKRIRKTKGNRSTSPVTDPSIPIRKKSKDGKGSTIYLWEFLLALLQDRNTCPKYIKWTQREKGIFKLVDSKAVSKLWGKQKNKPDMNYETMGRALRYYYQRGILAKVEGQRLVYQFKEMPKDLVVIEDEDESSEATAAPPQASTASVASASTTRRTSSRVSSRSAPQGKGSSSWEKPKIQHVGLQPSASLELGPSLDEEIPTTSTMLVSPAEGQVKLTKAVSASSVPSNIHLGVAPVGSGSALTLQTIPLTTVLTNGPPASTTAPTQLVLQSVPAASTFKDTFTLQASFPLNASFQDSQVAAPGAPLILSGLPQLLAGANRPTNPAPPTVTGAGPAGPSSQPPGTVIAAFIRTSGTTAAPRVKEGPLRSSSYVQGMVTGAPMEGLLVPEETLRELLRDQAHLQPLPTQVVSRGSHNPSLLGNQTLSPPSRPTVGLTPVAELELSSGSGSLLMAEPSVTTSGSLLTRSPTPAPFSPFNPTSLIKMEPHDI
# Sequence of HSF1 (Q00613 whole entry): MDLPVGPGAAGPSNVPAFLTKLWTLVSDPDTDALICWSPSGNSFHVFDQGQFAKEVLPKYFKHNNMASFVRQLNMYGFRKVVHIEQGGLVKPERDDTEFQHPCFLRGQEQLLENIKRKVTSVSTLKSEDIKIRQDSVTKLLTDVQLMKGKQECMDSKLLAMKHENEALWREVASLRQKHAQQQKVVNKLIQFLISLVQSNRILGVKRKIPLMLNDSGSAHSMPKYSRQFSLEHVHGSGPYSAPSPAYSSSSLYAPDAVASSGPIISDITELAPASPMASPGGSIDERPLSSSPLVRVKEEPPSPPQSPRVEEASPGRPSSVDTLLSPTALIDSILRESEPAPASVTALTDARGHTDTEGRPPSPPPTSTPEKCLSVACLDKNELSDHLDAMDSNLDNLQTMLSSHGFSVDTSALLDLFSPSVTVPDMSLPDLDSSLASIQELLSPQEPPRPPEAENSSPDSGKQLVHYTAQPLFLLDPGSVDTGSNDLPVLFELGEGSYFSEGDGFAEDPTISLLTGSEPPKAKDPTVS
# Sequence of ETV6 (P41212 whole entry): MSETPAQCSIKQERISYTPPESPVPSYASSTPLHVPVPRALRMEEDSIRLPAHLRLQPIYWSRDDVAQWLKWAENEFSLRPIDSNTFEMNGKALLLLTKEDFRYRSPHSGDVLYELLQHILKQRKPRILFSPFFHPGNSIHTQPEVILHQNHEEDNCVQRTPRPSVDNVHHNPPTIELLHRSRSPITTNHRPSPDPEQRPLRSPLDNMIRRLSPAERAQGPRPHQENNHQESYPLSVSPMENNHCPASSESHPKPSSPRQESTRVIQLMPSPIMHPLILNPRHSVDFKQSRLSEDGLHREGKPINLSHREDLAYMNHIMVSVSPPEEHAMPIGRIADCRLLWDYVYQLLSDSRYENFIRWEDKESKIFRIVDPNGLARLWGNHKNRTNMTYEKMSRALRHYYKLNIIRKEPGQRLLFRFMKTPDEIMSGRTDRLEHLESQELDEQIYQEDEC
# Sequence of ETV5 (P41161 whole entry): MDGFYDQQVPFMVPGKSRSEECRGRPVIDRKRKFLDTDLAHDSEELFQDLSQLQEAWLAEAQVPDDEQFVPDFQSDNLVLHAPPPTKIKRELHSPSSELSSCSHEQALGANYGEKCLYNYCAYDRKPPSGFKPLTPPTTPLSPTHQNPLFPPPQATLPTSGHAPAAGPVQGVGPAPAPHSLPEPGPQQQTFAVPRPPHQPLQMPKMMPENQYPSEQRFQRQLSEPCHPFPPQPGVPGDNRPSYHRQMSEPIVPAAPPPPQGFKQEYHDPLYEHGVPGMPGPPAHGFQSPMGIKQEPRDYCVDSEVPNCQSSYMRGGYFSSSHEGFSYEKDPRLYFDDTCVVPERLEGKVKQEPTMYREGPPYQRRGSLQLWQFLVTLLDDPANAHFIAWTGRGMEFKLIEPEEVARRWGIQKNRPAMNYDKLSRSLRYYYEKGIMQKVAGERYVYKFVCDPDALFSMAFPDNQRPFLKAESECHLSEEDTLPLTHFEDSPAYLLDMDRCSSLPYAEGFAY
# Sequence of CRX (O43186 whole entry): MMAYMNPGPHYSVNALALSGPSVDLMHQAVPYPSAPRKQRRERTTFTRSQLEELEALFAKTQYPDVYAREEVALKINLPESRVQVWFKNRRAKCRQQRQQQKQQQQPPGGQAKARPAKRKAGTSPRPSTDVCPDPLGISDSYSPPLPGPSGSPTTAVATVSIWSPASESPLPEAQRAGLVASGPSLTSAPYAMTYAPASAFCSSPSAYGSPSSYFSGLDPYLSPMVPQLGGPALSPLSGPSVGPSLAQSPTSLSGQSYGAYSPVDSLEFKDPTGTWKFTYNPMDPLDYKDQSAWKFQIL
# Sequence of ETV1 (P50549 whole entry): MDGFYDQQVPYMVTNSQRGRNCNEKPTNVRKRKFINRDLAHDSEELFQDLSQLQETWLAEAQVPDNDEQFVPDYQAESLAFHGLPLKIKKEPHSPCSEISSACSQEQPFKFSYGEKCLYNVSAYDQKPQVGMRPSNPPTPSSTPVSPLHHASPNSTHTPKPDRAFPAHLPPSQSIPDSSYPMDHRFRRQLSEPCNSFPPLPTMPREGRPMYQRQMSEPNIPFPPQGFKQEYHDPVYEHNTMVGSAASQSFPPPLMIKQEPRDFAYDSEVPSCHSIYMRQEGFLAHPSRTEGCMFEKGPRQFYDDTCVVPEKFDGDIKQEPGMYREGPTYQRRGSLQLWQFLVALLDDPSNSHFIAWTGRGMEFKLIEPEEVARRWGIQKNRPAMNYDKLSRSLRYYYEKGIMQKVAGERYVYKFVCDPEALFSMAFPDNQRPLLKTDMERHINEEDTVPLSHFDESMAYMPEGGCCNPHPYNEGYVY
sequence,measurement,setting,value
AGCTCA,binding signal,FEV,"1.08 fold enrichment (6-mer frequency, TF over GST control)"
same,binding signal,ETV5,"1.1 fold enrichment (6-mer frequency, TF over GST control)"
same,binding signal,HSF1,"1.22 fold enrichment (6-mer frequency, TF over GST control)"
same,binding signal,SPIC,"1.08 fold enrichment (6-mer frequency, TF over GST control)"
same,binding signal,ELF4,"1.16 fold enrichment (6-mer frequency, TF over GST control)"
same,binding signal,ELK4,"1.27 fold enrichment (6-mer frequency, TF over GST control)"
same,binding signal,ETV2,"1.25 fold enrichment (6-mer frequency, TF over GST control)"
same,binding signal,ELF3,"1.11 fold enrichment (6-mer frequency, TF over GST control)"
same,binding signal,CRX,"1.45 fold enrichment (6-mer frequency, TF over GST control)"
same,binding signal,ETV1,"1.24 fold enrichment (6-mer frequency, TF over GST control)"
same,binding signal,ERF,"1.08 fold enrichment (6-mer frequency, TF over GST control)"
same,binding signal,ETV3L,"1.08 fold enrichment (6-mer frequency, TF over GST control)"
same,binding signal,ETS2,"1.13 fold enrichment (6-mer frequency, TF over GST control)"
same,binding signal,SPDEF,"1.08 fold enrichment (6-mer frequency, TF over GST control)"
same,binding signal,ETV7,"1.03 fold enrichment (6-mer frequency, TF over GST control)"
same,binding signal,ETV3,"1.15 fold enrichment (6-mer frequency, TF over GST control)"
same,binding signal,ETV6,"1.1 fold enrichment (6-mer frequency, TF over GST control)"

# From PMC7862700, “An all-to-all approach to the identification of sequence-specific readers for epigenetic DNA modifications on cytosine”
